# PubChem BioAssay (NCI)
# This is part of a sample that, as a whole, favours compounds with a hit. Of some 83,000 tested, about 20% had one in any assay.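 Interpretation: 100, growth as untreated; towards 0, rising growth inhibition; 0, no net growth; 0 to -100, cell death. Compounds scoring below 10 were considered active.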 A number with no mark means an inactive call. Calls of active or inactive are those of the source.
# Legend:
# Experiment in all cases: NCI-60 one-dose screen, 48 h (100 = growth as untreated, 0 = no growth, -100 = all killed)
# Settings in all cases: 10 µM unless noted
# SK-MEL-2 melanoma = system: SK-MEL-2 melanoma
# EKVX NSCLC = system: EKVX NSCLC
# SN12C renal = system: SN12C renal
# UO-31 renal = system: UO-31 renal
# TK-10 renal = system: TK-10 renal
# ACHN renal = system: ACHN renal
# CAKI-1 renal = system: CAKI-1 renal
# A498 renal = system: A498 renal
# MOLT-4 leukemia = system: MOLT-4 leukemia
# RPMI-8226 leukemia = system: RPMI-8226 leukemia
# OVCAR-8 ovarian = system: OVCAR-8 ovarian
# OVCAR-5 ovarian = system: OVCAR-5 ovarian
# OVCAR-4 ovarian = system: OVCAR-4 ovarian
# SK-OV-3 ovarian = system: SK-OV-3 ovarian
# IGROV1 ovarian = system: IGROV1 ovarian
# OVCAR-3 ovarian = system: OVCAR-3 ovarian
# HS 578T breast = system: HS 578T breast
# NCI/ADR-RES ovarian = system: NCI/ADR-RES ovarian
# CCRF-CEM leukemia = system: CCRF-CEM leukemia
# SR leukemia = system: SR leukemia
SMILES,growth (SK-MEL-2 melanoma),growth (EKVX NSCLC),growth (SN12C renal),growth (UO-31 renal),growth (TK-10 renal),growth (ACHN renal),growth (CAKI-1 renal),growth (A498 renal),growth (MOLT-4 leukemia),growth (RPMI-8226 leukemia),growth (OVCAR-8 ovarian),growth (OVCAR-5 ovarian),growth (OVCAR-4 ovarian),growth (SK-OV-3 ovarian),growth (IGROV1 ovarian),growth (OVCAR-3 ovarian),growth (HS 578T breast),growth (NCI/ADR-RES ovarian),growth (CCRF-CEM leukemia),growth (SR leukemia)
CC(=O)Nc1cccc(Nc2nc(N[C@@H](C)c3ccccc3)c3ccccc3n2)c1,38.2%,24%,33.4%,19.2%,54.1%,28.6%,18.5%,-33.5% (active),-17% (active),-30.9% (active),39%,18.6%,17.5%,53.6%,18.4%,13%,1.68% (active),-0.0139% (active),–,–
CCCn1cnc2c(c1=N)C(c1ccc(Cl)cc1)c1sc3c(CC)cccc3c1O2 (stereo not drawn),22.5%,43%,27.8%,32.4%,61.1%,35.3%,32.2%,–,10%,-5.3% (active),20.5%,29%,89.1%,29.7%,18.4%,6.2% (active),4.18% (active),10.4%,0.961% (active),24.2%
CCO/C=N/C1=C(C#N)C(c2ccc(Cl)cc2)c2sc3c(C)cccc3c2O1 (stereo not drawn),42.6%,45.9%,26.2%,30.3%,62.2%,31.8%,39.5%,–,18.8%,7.03% (active),28%,27.9%,64.3%,59.4%,26.6%,-30.6% (active),18.9%,11.7%,16.2%,12.2%
CC(C)(O)c1cncc(-c2ccc3ncnc(NCc4ccccc4)c3c2)c1,107%,32.7%,57.6%,37.1%,42.8%,66.4%,42.6%,5.8% (active),98.6%,84.6%,102%,62.5%,77.3%,110%,34.2%,83.8%,73.2%,103%,–,92.2%
COc1cc(-c2nn(C(C)(C)C)cc2-c2ccnc(NCCCNS(=O)(=O)c3ccc(C)cc3)n2)ccc1Cl,87.4%,46.1%,60.8%,44%,65.2%,89.6%,27.4%,30.9%,44.8%,88.9%,89.8%,88.1%,56.3%,106%,62.8%,95.5%,76.6%,89.8%,–,51.3%
COc1ccccc1C(=O)Nc1cccc2c1C(=O)C(=O)C=C2,109%,72.2%,90.9%,59.2%,116%,101%,76.4%,38.4%,36.8%,88.3%,102%,114%,74.8%,114%,79.2%,13.1%,102%,113%,–,–
COc1ccc(S(=O)(=O)NCCCNc2nccc(-c3cn(C(C)(C)C)nc3-c3ccc(Cl)c(OC)c3)n2)cc1,89.7%,47.2%,57.1%,44.5%,60.3%,84.6%,25.5%,58.7%,60.6%,84.7%,87.9%,90.3%,–,103%,57.9%,97.5%,82.9%,87.8%,–,48.8%
CCO/C=N/C1=C(C#N)C(c2ccc(OC)cc2)c2sc3c(C)cccc3c2O1 (stereo not drawn),36.5%,39.9%,25.2%,34.3%,78.5%,37.6%,33.3%,-15.6% (active),16.4%,0.107% (active),29.3%,34.4%,85.3%,50.3%,27.1%,7.72% (active),16.6%,10.9%,–,–
Cn1ccnc1C(=O)/C=C/c1ccc(CNC(=O)c2c(F)c(F)c(F)c(F)c2F)cc1,99.4%,93.2%,44.5%,79.7%,79.2%,47.9%,76%,83.3%,23%,9.9% (active),90.1%,94.9%,–,105%,31.7%,14.8%,86.9%,49.1%,–,12.8%
Oc1cccc2ccc(-c3nnc(SCc4ccc(O)c5ncccc45)o3)nc12,8.17% (active),17.5%,7.07% (active),-6.85% (active),27.9%,7.94% (active),8.28% (active),35.2%,17.4%,2.55% (active),–,40.9%,20.5%,12.3%,13.4%,2.66% (active),8.45% (active),17.3%,–,26.1%
O=C(Nc1nc2ccc([N+](=O)[O-])cc2s1)Nc1ccccc1Br,48.1%,35.3%,23.4%,43.4%,81.1%,47.3%,64.1%,21.4%,27.1%,6.15% (active),51.4%,84.4%,12.2%,63.6%,47.3%,25.9%,47.1%,52.1%,–,23.2%
COc1cc2nc(Cl)nc(Nc3cccc(C4=Nc5c(N)nc(N)nc5NC(c5ccccc5)C4)c3)c2cc1OC (stereo not drawn),88.8%,96.7%,93.4%,94.4%,110%,91.8%,96.1%,88.9%,54.5%,49%,67.2%,110%,96.7%,121%,86.7%,77.7%,96.4%,94.1%,–,-1.18% (active)
COc1cc2oc(-c3cccc(NC(=O)c4cc(N)ccc4Cl)c3)cc(=O)c2c(OC)c1OC,110%,91.4%,100%,80.9%,98.3%,95%,87.9%,82.6%,72.8%,60.2%,–,109%,–,124%,99.5%,104%,114%,100%,–,82.6%
CCN1CCN(Cc2cn(-c3ccc(S(N)(=O)=O)cc3)nn2)CC1,115%,103%,104%,94%,108%,108%,96.5%,–,104%,109%,102%,108%,108%,105%,107%,112%,102%,111%,104%,102%
CS(=O)(=O)Nc1cc(-c2ccc3ncc(C#N)c(NCc4ccccc4)c3c2)cnc1Cl,-42.2% (active),-20.1% (active),7.64% (active),1.63% (active),-25.2% (active),5.99% (active),-27.7% (active),–,-25.6% (active),-35.3% (active),7.32% (active),3.75% (active),-6.69% (active),-15% (active),-17.4% (active),-5.17% (active),-21.2% (active),24.5%,–,-18.9% (active)
O=C(O)c1ccc(-n2cc(CNc3cc(F)c(F)c(F)c3)c(-c3ccc(F)cc3)n2)cc1,78.7%,85.6%,91.9%,77.4%,150%,71.4%,–,97.6%,74.2%,76.3%,83.9%,108%,95.5%,116%,91.9%,96.3%,97.5%,97.8%,82.7%,78.1%
O=C(Nc1nc2ccc([N+](=O)[O-])cc2s1)Nc1ccccc1Cl,9.56% (active),33.6%,10.4%,31.8%,40.1%,42.7%,21.8%,–,21.8%,–,12.8%,81.8%,14%,22.8%,39.1%,16.8%,46.9%,47.1%,28.9%,18.1%
